Only some compounds are listed: those with a hit (about 27% of all), similar ones and a draw of the others.
Cav32 inh: human Cav3.2 channel inhibition, primary screen; O95180; Cav3.2-expressing cells, Fluo-4 calcium fluorescence FDSS; hits give low values; B-score at 10 µM; 4% of 100,000 active; AID 449739;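 active means single-dose well whose peak fluorescence ratio is a statistical outlier from its plate by either plate-standardised score or position-corrected B-score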
CYP2C9 act: CYP2C9 (human) activation. recombinant CYP2C9, luciferin-H conversion, luminescence; hits give high values; factor 1 = untreated enzyme, 0 = blocked. activation factor at 5 µM. 1.4% of 96,000 active;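 active means activation factor of 2 or more for CYP2C9 at a 5 µM dose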;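 further: 0 = sulfaphenazole-blocked wells and 1 = vehicle-only wells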
Target sequence (P11712 whole entry, looked up): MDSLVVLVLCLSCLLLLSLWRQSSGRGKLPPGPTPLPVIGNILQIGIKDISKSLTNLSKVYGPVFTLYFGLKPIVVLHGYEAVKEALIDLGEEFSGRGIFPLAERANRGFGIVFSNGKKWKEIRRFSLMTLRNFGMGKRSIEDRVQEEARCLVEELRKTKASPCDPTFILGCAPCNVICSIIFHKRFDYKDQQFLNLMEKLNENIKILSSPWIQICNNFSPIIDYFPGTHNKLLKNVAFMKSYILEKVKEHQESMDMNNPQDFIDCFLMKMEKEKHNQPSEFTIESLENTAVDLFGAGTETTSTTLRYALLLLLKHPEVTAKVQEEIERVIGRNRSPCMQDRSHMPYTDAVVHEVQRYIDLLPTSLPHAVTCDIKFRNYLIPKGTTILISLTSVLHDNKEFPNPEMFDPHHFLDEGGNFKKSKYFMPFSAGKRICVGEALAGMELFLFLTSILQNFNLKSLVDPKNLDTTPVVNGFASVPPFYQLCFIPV
CYP2C19 inh: human CYP2C19 inhibition. P33261. CYP2C19 Supersomes, luciferin-H EGE luminescence, 30 min. inhibition, % at 5 µM. 21% of 96,000 active. AID 778;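 active means CYP2C19 inhibition above a set limit at 5 µM in the primary screen, cut at about 50% in these data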;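 further: plate controls were negative control wells for no effect and 2.5 mM tranylcypromine positive control for full effect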
CYP2C19 activ: cytochrome P450 2C19 (human) activation. P33261. recombinant CYP2C19, luciferin-H EGE luminescence; hits give high values; 0 = fully inhibited enzyme, 1 = untreated enzyme. activation factor at 5 µM. 96,000 tested, under 10 active;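 active means activation factor of at least 2 at 5 µM in the primary screen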;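 further: 0 = wells with 2.5 mM tranylcypromine and 1 = vehicle-only wells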
CYP2C9 inh: human CYP2C9 inhibition; P11712; CYP2C9 Supersomes, luciferin-H conversion, luminescence; inhibition, % at 5 µM; 20% of 96,000 active; AID 777;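 active means blocking of liver enzyme CYP2C9 beyond about 50% at 5 µM, limit read from the data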
The depositor's hits bear a star.

N#CC1=C(N)S[C@H](C(=O)C23CC4CC(CC(C4)C2)C3)[C@H]1c1ccncc1 was read as Cav32 inh -0.744, CYP2C9 act 0.6, CYP2C19 inh 66.5*, CYP2C19 activ 0.3 and CYP2C9 inh 41.2.
For CCOC(=O)Oc1ccc2c(c1)C(C)=CC(C)(C)N2C(=O)OCC the results were Cav32 inh -1.5, CYP2C9 act 1.2, CYP2C19 inh 56.4*, CYP2C19 activ 0.4 and CYP2C9 inh -20.4.
For O=C(CSc1cn(CCNC(=O)c2cccs2)c2ccccc12)NC1CCCCC1 the results were Cav32 inh -1.44, CYP2C9 act 0.1, CYP2C19 inh 59.0*, CYP2C19 activ 0.4 and CYP2C9 inh 91.8*.
`CCOc1cc2[nH]c(=S)n(CCCCC(=O)NCc3ccco3)c(=O)c2cc1OCC` gave Cav32 inh 0.617, CYP2C9 act 0.3, CYP2C19 inh -1.3, CYP2C19 activ 1 and CYP2C9 inh 72.2*.
COc1ccc2cc(CN(Cc3ccco3)C(c3nnnn3C3CCCCC3)C(C)C)c(=O)[nH]c2c1 (stereo not drawn) was read as CYP2C9 act 0.6, CYP2C19 inh 20.4, CYP2C19 activ 0.8 and CYP2C9 inh 45.0.
For CCCN1C(=O)SC(CC(=O)Nc2ccc(Br)cc2)C1=O (stereo not drawn) the results were Cav32 inh -3.08, CYP2C9 act 0.5, CYP2C19 inh 69.9*, CYP2C19 activ 0.3 and CYP2C9 inh 52.3*.
For CCCCCCC1CC(C)(/C(C)=N/NC(N)=O)OC1=O (stereo not drawn) the results were Cav32 inh -0.108, CYP2C9 act 0.9, CYP2C19 inh 13.5, CYP2C19 activ 0.9 and CYP2C9 inh 6.7.
For CCOCCn1c(N(C)Cc2ccccc2)nc2c1c(=O)[nH]c(=O)n2C the results were Cav32 inh 0.352, CYP2C9 act 0.7, CYP2C19 inh 22.1, CYP2C19 activ 0.8 and CYP2C9 inh 26.5.
`CCOc1ccc(-n2c(SCC(=O)Nc3ccc4c(c3)OCCO4)nc3c(c2=O)SCC3)cc1` gave Cav32 inh -0.0823, CYP2C9 act 0.4, CYP2C19 inh 77.1*, CYP2C19 activ 0.2 and CYP2C9 inh 62.9*.
Screening CCc1ccc(OCc2ccc(C(=O)NCc3ccccn3)o2)cc1 returned Cav32 inh -3.88*, CYP2C9 act 0.4, CYP2C19 inh 70.8*, CYP2C19 activ 0.3 and CYP2C9 inh 55.0*.
`CC(C)(CC(=O)N1CCN(c2ccc(Cl)cc2)CC1)CC1=NS(=O)(=O)c2ccccc2N1` gave CYP2C9 act 0.2, CYP2C19 inh 63.7*, CYP2C19 activ 0.4 and CYP2C9 inh 78.6*.
For COC(=O)C1=C(C)N(c2ccccc2)/C(=C/c2cccs2)C1=O the results were Cav32 inh -0.722, CYP2C9 act 0.9, CYP2C19 inh 0.2, CYP2C19 activ 1 and CYP2C9 inh 11.1.
`O=C(OCC(=O)N1CCCC1)c1cccs1` gave Cav32 inh -0.0535, CYP2C9 act 1, CYP2C19 inh 4.6, CYP2C19 activ 1 and CYP2C9 inh -3.5.
`CCOC(=O)C1=C(C)NC(SCC(=O)O)=NC1c1ccccc1` (stereo not drawn) gave Cav32 inh 0.975, CYP2C9 act 0.8, CYP2C19 inh 16.1, CYP2C19 activ 0.8 and CYP2C9 inh 16.0.
Screening COc1ccc(-c2[nH]ncc2-c2ccc(Cl)cc2)c(O)c1 returned Cav32 inh -0.869, CYP2C9 act 0.6, CYP2C19 inh 74.8*, CYP2C19 activ 0.3 and CYP2C9 inh 42.6.
Screening CCOc1ccc(S(=O)(=O)N2CCN(C)CC2)c(C)c1C returned Cav32 inh 0.146, CYP2C9 act 1.3, CYP2C19 inh 28.1, CYP2C19 activ 0.7 and CYP2C9 inh -27.9.
CCOC(=O)N1CCN(C(=O)c2ccc(N(Cc3ccccc3)S(C)(=O)=O)cc2)CC1 was read as Cav32 inh 0.832, CYP2C9 act 0.1, CYP2C19 inh 68.0*, CYP2C19 activ 0.3 and CYP2C9 inh 89.6*.
`Cc1cc(C)n(C(=O)c2ccc(C)c(S(=O)(=O)N3CCCC3)c2)n1` gave Cav32 inh 0.0279, CYP2C9 act 0.5, CYP2C19 inh 73.2*, CYP2C19 activ 0.3 and CYP2C9 inh 54.7*.
`COc1ccc(C(=O)N2CCCC(c3nc(-c4ccc(OC)c(OC)c4)no3)C2)c(OC)c1` (stereo not drawn) gave Cav32 inh -2.07, CYP2C9 act 0.4, CYP2C19 inh 40.0, CYP2C19 activ 0.6 and CYP2C9 inh 61.4*.
Screening CCCn1c(CNc2ccc(Br)cc2)nc2ccccc21 returned Cav32 inh -5.28*, CYP2C9 act 0.1, CYP2C19 inh 98.0*, CYP2C19 activ 0 and CYP2C9 inh 92.4*.

Bioassay records (PubChem)
